A number with no mark means an inactive call. Inconclusive results are not listed. Activity calls are given as the source filed them. The call rests on the fitted dose curve; in most records, active means well fitted curve in the direction sought with a large enough effect; inconclusive means small, poorly fitted or top-dose-only effect, or another doubt; inactive means no such curve, though single readings can be large; an effect the other way counts as inactive or inconclusive.
test system: Nanoluciferase (engineered Oplophorus gracilirostris luciferase); experiment: Primary Nanoluciferase (NLuc) qHTS assay for identification of artifact compounds. (AID 1845222); settings: NLuc-conditioned medium, Nano-Glo luminescence, 5 min; series mostly up to 54.1 µM;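 further: NLuc secreted into diluted conditioned medium of S16 cells; 0% = DMSO and -100% = no enzyme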
Outline: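 NLuc from S16 cell medium (1:55) plus test compounds, 15 min, room temperature. Luminescence after Nano-Glo (1:100) addition, 5 min.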

SMILES | outcome | activity, negative = inhibition
CCN1C[C@]2(OC(=O)c3ccccc3NC(C)=O)CC[C@H](OC)[C@@]34[C@@H]2C[C@@H]([C@@H]13)[C@@]1(O)C[C@H](OC)[C@H]2C[C@@H]4[C@]1(O)[C@H]2OC | inactive | –
C[C@H](NC(=O)Cc1cc(F)cc(F)c1)C(=O)N[C@@H]1N=C(c2ccccc2)c2ccccc2N(C)C1=O | inactive | –
OC1(c2ccc(Cl)cc2)c2ccccc2C2=NCCN21 (centres undefined) | inactive | –
CCCN1CCO[C@H]2c3cc(O)ccc3OC[C@@H]21 | inactive | –
CCCCCOc1cc2c(cc1-c1cc(/C=C/C(=O)O)ccc1O)C(C)(C)CCC2(C)C | inactive | –
C/C=C(\C)C(=O)OC1CC2C(CC=C3CC(OC4CC(OC)C(OC5CC(OC)C(OC6OC(C)C(OC7OC(CO)C(O)C(O)C7O)C(OC)C6O)C(C)O5)C(C)O4)CCC32C)C2(O)CCC(C(C)=O)C12C (centres undefined) | – | 4.82% [at 11.6 µM]
CN[C@H]1[C@H](O)[C@H](O[C@@H]2[C@@H](O)[C@H](O[C@H]3O[C@H]([C@H](C)O)[C@@H](O)[C@H](O)[C@H]3N)[C@@H](N)C[C@H]2N)OC[C@@]1(C)O | inactive | –

test system: not listed separately; experiment: Primary redox qHTS assay for identification of artifact compounds. (AID 1845223); settings: Amplex Red/HRP redox cycling with DTT, fluorescence; series mostly up to 53.8 µM;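 further: 0% = DMSO and 100% = reference compound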
Outline: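 Redox-cycling detection via DTT (250 uM final) oxidation coupled to Amplex Red (25 uM)/HRP (250 mU/mL) in HBSS. 15 min preincubation plus 30 min after DTT, room temperature. Ex/Em 525/598 nm; 4-parameter Hill fit against DMSO and 10 uM DA3003.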

SMILES | outcome | redox activity (% of DA3003)
COC1=CC(=O)O[C@@H](CCc2ccccc2)C1 | inactive | –
CN1C(=O)N(c2ccc(C#N)c(C(F)(F)F)c2)C(=O)[C@]1(CO)c1ccccc1 | inactive | –
CCCCCCn1c(=O)c(C(=O)Nc2ccc(C(=O)OCCC)cc2)c(O)c2ccccc21 | – | -1.37% [at 11.5 µM]
CN1CCCC1CCOC(c1cc2nccc(C(=O)O)c2[nH]1)c1ccccc1Cl (centres undefined) | inactive | –
COC1CC(O[C@H]2CC[C@]3(C=O)C4CC[C@]5(C)[C@@H](C6=CC(=O)OC6)CC[C@]5(O)[C@@H]4CC[C@]3(O)C2)OC(C)C1O[C@@H]1O[C@H](CO)[C@@H](O)[C@H](O)[C@H]1O (some centres undefined) | inactive | –
Cn1ncnc1COc1nn2c(-c3c(F)cccc3F)nnc2cc1C1CCC1 | inactive | –
CC(C)[C@@H](CN1CC[C@@](C)(c2cccc(O)c2)[C@@H](C)C1)NC(=O)[C@H]1Cc2ccc(O)cc2CN1 | inactive | –
C=C(C)[C@H]1O[C@H]2CC[C@@]3(C)[C@@](O)(CC[C@H]4[C@@H]5OC(C)(C)[C@H]6C[C@@H]7C(=C)Cc8c(Cl)cc9[nH]c(c5c9c8[C@@]76O)[C@@]43C)[C@]23O[C@@H]3[C@H]1O | inactive | –
C=C[C@H]1CN2CC[C@H]1C[C@@H]2[C@@H](O)c1ccnc2ccccc12 | inactive | –
Clc1ccc(OCC2=NCCN2)cc1Cl | inactive | –
CC[C@H]1CN2CC[C@H]1C[C@H]2[C@H](O)c1ccnc2ccc(OC)cc12 | inactive | –
CC1=C2C[C@H]3[C@@H](CC=C4C[C@@H](O)CC[C@@]43C)[C@@H]2CC[C@]12O[C@@H]1C[C@H](C)CN[C@H]1[C@H]2C | inactive | –
C[C@H](NC(=O)Cc1cc(F)cc(F)c1)C(=O)N[C@@H]1N=C(c2ccccc2)c2ccccc2N(C)C1=O | inactive | –
OC1(c2ccc(Cl)cc2)c2ccccc2C2=NCCN21 (centres undefined) | inactive | –
CCCN1CCO[C@H]2c3cc(O)ccc3OC[C@@H]21 | inactive | –
C/C=C(\C)C(=O)OC1CC2C(CC=C3CC(OC4CC(OC)C(OC5CC(OC)C(OC6OC(C)C(OC7OC(CO)C(O)C(O)C7O)C(OC)C6O)C(C)O5)C(C)O4)CCC32C)C2(O)CCC(C(C)=O)C12C (centres undefined) | – | 4.57% [at 11.5 µM]
CN[C@H]1[C@H](O)[C@H](O[C@@H]2[C@@H](O)[C@H](O[C@H]3O[C@H]([C@H](C)O)[C@@H](O)[C@H](O)[C@H]3N)[C@@H](N)C[C@H]2N)OC[C@@]1(C)O | inactive | –

— PubChem BioAssay (NCATS)
